Measured values from PubChem BioAssay (Tox21).
“And” between values parts separate entries of the source, which are not always exact repeats. Identical values can stand only once. Inconclusive results are not listed. A call without a number means that no potency is given here. Some structures have more than one record in an assay (separate samples or runs), and their calls can disagree. The source made the active and inactive calls. Unless noted, the call rests on the fitted dose curve; in most records, active means well fitted curve in the direction sought with a large enough effect in the repeat runs; inconclusive means weak or mixed curves; inactive means no such curve, though single readings can be large; an effect the other way counts as inactive or inconclusive.

Legend:
[1] = qHTS assay for small molecules that induce genotoxicity in human embryonic kidney cells expressing luciferase-tagged ATAD5 (AID 651632); further: nearly all actives have a fitted effect of over 15% in size; further: potency means the concentration at half of the fitted maximal effect
Summary of the method: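 Luminescence read-out: after 16 hr compound exposure at 37C, ATAD5-luciferase HEK293T cells received Amplite, 30 min RT, then CCD imaging. A rise in signal marks genotoxic stress.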

[2] = qHTS assay for small molecule agonists of the p53 signaling pathway - cell viability (AID 651633; calls by dose curve; further: nearly all actives have a fitted effect of over 30% in size; further: potency means the concentration at half of the fitted maximal effect)
Summary of the method: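 Viability counter-read: CellTiter-Glo luminescence (30 min, room temperature) in the same p53RE-bla plates. These plates had been exposed to compounds for 16 h at 37 C.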

[3] = qHTS assay for small molecules that induce genotoxicity in human embryonic kidney cells expressing luciferase-tagged ATAD5 - cell viability (AID 651634; calls by dose curve; further: nearly all actives have a fitted effect of over 25% in size)
Summary of the method: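 HEK293T ATAD5-luc cells, 2,000/well; compound 15.5 hr, 37C/5% CO2; CellTiter-Fluor 30 min, 37C; fluorescence read.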

[4] = qHTS assay to test for compound auto fluorescence at 590 nm (red) in HepG2 cells (AID 720674)
Summary of the method: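 Red autofluorescence (Ex/Em 540/590 nm, Rose Bengal sodium equivalents) was measured in HepG2 cells, 2,000 per well in MEM plus 10% FBS, plated overnight at 37 C. Readings were taken 1 hr after adding 23 nL compound or DMSO, at 37 C and 5% CO2.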

[5] = qHTS assay to test for compound auto fluorescence at 535 nm (green) in HepG2 cells (AID 720675)
[6] = qHTS assay to test for compound auto fluorescence at 460 nm (blue) in HEK293 cells (AID 720678)
Summary of the method: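 Cells were seeded and left to adhere for 4-5 hr at 37C. Compounds were then pin-transferred. After an overnight incubation at 37C under 5% CO2, intrinsic fluorescence at 405/460 nm was measured and referenced to triamterene.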

[7] = qHTS assay to test for compound auto fluorescence at 590 nm (red) in HEK293 cells (AID 720679)
Summary of the method: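 Each well held 2,000 HEK293 cells in medium containing 10% dialyzed FBS. Following 4-5 hr attachment at 37C, 23 nL test compound or DMSO was added; plates sat overnight, and red fluorescence (540/590nm) was recorded.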

[8] = qHTS assay to test for compound auto fluorescence at 535 nm (green) in HEK293 cells (AID 720680)
[9] = qHTS assay to test for compound auto fluorescence at 460 nm (blue) in HEK293 cell free culture (AID 720681)
Summary of the method: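 Blue fluorescence (Ex 405/Em 460 nm, triamterene-equivalent) was read immediately after pin transfer of compound or DMSO into medium (DMEM, 10% FBS) without cells.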

[10] = qHTS assay to test for compound auto fluorescence at 535 nm (green) in HEK293 cell free culture (AID 720682)
Summary of the method: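 Compounds were pin-transferred into cell-free DMEM with 10% FBS, and green fluorescence was read at excitation 485 nm and emission 535 nm. Intensities were expressed as fluorescein-equivalent values.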

[11] = qHTS assay to test for compound auto fluorescence at 590 nm (red) in HEK293 cell free culture (AID 720683)
Summary of the method: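 Red-channel autofluorescence of compounds in culture medium (DMEM, 10% FBS), no cells, measured at 540/590 nm. Rose Bengal sodium is the reference fluorophore for equivalence.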

[12] = qHTS assay to test for compound auto fluorescence at 590 nm (red) in HepG2 cell free culture (AID 720684)
Summary of the method: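 Cell-free; medium MEM + 10% FBS; compound or DMSO added by pintool; read Ex 540/Em 590 nm; Rose Bengal sodium as red reference fluorophore.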

[13] = qHTS assay to test for compound auto fluorescence at 460 nm (blue) in HepG2 cell free culture (AID 720685)
Summary of the method: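 Cell-free plates of MEM plus 10% FBS received 23 nL compound or DMSO vehicle; blue-channel (405/460 nm) intensity scored against triamterene as reference fluorophore.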

[14] = qHTS assay to test for compound auto fluorescence at 535 nm (green) in HepG2 cell free culture (AID 720686)
[15] = qHTS assay to test for compound auto fluorescence at 460 nm (blue) in HepG2 cells (AID 720687)
Summary of the method: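 Blue-channel autofluorescence (Ex/Em 405/460 nm, triamterene-equivalent) was measured after 1 hr compound exposure at 37 C, 5% CO2. Cells were HepG2, plated overnight at 37 C in MEM plus 10% FBS.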

[16] = target: Glucocorticoid receptor (Homo sapiens) (UniProt P04150); experiment: qHTS assay to identify small molecule agonists of the glucocorticoid receptor (GR) signaling pathway (AID 720691; active means well fitted activation curve with a large enough effect in the signal ratio in the repeat runs, not every such curve was filed as active; the % refers to the signal ratio)
Glucocorticoid receptor (Homo sapiens), sequence (P04150 whole entry, looked up): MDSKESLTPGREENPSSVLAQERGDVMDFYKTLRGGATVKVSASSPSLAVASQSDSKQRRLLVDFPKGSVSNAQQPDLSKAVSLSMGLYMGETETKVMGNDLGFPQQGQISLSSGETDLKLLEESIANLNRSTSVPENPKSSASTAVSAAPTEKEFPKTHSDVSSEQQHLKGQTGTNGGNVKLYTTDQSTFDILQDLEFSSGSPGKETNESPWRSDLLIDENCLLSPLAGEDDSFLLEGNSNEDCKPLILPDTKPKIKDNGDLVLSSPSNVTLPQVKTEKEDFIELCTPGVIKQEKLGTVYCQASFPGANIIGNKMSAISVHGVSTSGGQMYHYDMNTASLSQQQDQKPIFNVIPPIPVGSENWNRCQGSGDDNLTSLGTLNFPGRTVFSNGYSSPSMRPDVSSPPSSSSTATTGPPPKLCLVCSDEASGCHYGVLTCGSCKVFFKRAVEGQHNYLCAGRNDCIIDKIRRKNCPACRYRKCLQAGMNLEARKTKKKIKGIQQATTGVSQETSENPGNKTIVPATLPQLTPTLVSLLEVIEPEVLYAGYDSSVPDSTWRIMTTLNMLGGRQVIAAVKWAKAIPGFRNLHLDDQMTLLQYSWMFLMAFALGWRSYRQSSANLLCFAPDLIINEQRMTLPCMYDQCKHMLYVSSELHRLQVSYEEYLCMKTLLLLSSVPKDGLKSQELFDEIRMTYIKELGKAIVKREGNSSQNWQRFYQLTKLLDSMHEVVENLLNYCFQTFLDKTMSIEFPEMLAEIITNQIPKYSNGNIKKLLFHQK
Summary of the method: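 HeLa GR-bla reporter line; cells pre-incubated 4 h, compound in DMSO 18 h at 37 C; LiveBLAzer B/G FRET substrate 2 h RT; fluorescence intensity read-out.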

[17] = target: Glucocorticoid receptor (Homo sapiens) (UniProt P04150); experiment: qHTS assay to identify small molecule antagonists of the glucocorticoid receptor (GR) signaling pathway (AID 720692; active means well fitted inhibition curve with a large enough effect in the signal ratio in the repeat runs, not every such curve was filed as active; the % refers to the signal ratio; further: potency means the concentration at half of the fitted maximal effect)
Summary of the method: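 Read-out: beta-lactamase FRET substrate fluorescence, 2 h at room temperature, in HeLa cells stably carrying a GRE-driven bla reporter. Compounds were co-incubated with 5 nM dexamethasone agonist (final) for 18 h at 37 C.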

[18] = qHTS assay for small molecule disruptors of the mitochondrial membrane potential - cell viability (AID 720634; calls by dose curve;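 further: human HepG2 liver cancer cells; series mostly up to about 83 µM; nearly all actives have a fitted effect of over 20% in size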)
Summary of the method: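 Luminescence from CellTiter-Glo (ATP content) gave viability in HepG2 cells, read in the same wells as the MMP dye assay after 1 hr compound exposure at 37 C.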

[19] = qHTS assay for small molecule disruptors of the mitochondrial membrane potential (AID 720635); further: potency means the concentration at half of the fitted maximal effect
Summary of the method: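 Mitochondrial membrane potential tracked with Mito-MPS dye, red aggregates (ex 540/em 590 nm) against green monomers (ex 490/em 535 nm). Compound treatment 1 hr at 37C, dye 30 min in HepG2.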

Row | Structure (SMILES) | Potency [1] | Potency [2] | Potency [3] | outcome [4] | outcome [5] | outcome [6] | outcome [7] | outcome [8] | outcome [9] | outcome [10] | outcome [11] | outcome [12] | outcome [13] | outcome [14] | outcome [15] | outcome [16] | Potency [17] | Potency [18] | Potency [19]
1 | CCCN(CCC)c1c([N+](=O)[O-])cc(S(C)(=O)=O)cc1[N+](=O)[O-] | inactive | inactive | inactive | inactive | inactive | inactive | inactive | inactive | inactive | inactive | inactive | inactive | inactive | inactive | inactive | inactive | inactive | – | –
2 | O=C(CCl)c1ccc(Cl)cc1Cl | 18.8 µM (active) and 43.3 µM (active) | 5.96 µM (active) and 9.69 µM (active) and inactive | inactive | – | inactive | inactive | – | inactive | inactive | inactive | inactive | inactive | inactive | inactive | inactive | inactive | – | inactive | inactive and 17.1 µM (active)
3 | NCC(CC(=O)O)c1ccc(Cl)cc1 (configuration not stated) | inactive | inactive | inactive | inactive | inactive | inactive | inactive | inactive | inactive | inactive | inactive | inactive | inactive | inactive | inactive | inactive | inactive | inactive | –
4 | CC(C)N(C(=O)COc1nnc(C(F)(F)F)s1)c1ccc(F)cc1 | inactive | inactive | inactive | inactive | inactive | inactive | inactive | inactive | inactive | inactive | inactive | inactive | inactive | inactive | inactive | inactive | 49 µM (active) | – | –
5 | CCOC(=O)COc1cc(-c2nn(C)c(OC(F)F)c2Cl)c(F)cc1Cl | inactive | inactive | inactive | inactive | inactive | inactive | inactive | inactive | inactive | inactive | inactive | inactive | inactive | inactive | – | inactive | inactive | inactive | –
6 | CS/C(C)=N/OC(=O)N(C)SN(C)C(=O)O/N=C(\C)SC | inactive | inactive | – | inactive | inactive | inactive | inactive | inactive | – | inactive | inactive | inactive | inactive | inactive | – | inactive | – | inactive | inactive
7 | C/C=C/C=O | inactive | inactive | inactive | inactive | inactive | inactive | inactive | inactive | inactive | inactive | inactive | inactive | inactive | inactive | inactive | inactive | inactive | – | –
8 | O=C(N[C@H](c1ccccc1)[C@@H]1CN2CCC1CC2)c1c(Cl)ccc(C(F)(F)F)c1Cl | inactive | inactive | inactive | inactive | inactive | inactive | inactive | inactive | inactive | inactive | inactive | inactive | inactive | inactive | inactive | inactive | inactive | – | 43.9 µM (active)
9 | CN(N=O)c1ccc([N+](=O)[O-])cc1 | inactive | inactive | inactive | – | inactive | inactive | inactive | inactive | inactive | inactive | inactive | inactive | inactive | inactive | – | inactive | inactive | inactive | inactive
10 | COP(=S)(OC)Oc1cc(Cl)c(I)cc1Cl | inactive | inactive | inactive | inactive | inactive | inactive | – | inactive | inactive | inactive | inactive | inactive | inactive | inactive | inactive | inactive | 24.5 µM (active) | – | –
11 | C=CC(=O)OCCCCO | inactive | inactive | inactive | inactive | inactive | inactive | inactive | inactive | inactive | inactive | inactive | inactive | inactive | inactive | inactive | inactive | – | inactive | inactive
12 | O=Cc1ccc2c(c1)OCO2 | inactive | inactive | inactive | – | inactive | inactive | inactive | inactive | – | inactive | inactive | inactive | inactive | inactive | inactive | inactive | – | inactive | inactive
13 | CC(C)N(CCC(C(N)=O)(c1ccccc1)c1ccccn1)C(C)C (configuration not stated) | inactive | inactive | – | inactive | inactive | inactive | inactive | inactive | – | inactive | inactive | inactive | inactive | inactive | inactive | – | – | inactive | inactive
